CSC inhib: cancer stem cell inhibition; inhibition, % at 7.5 µM; cancer stem cell-like cells viability, luminescence; 300,000 compounds, 1.1% hits; in the data active means inhibition above about 75%; tested in HMLE shEcad cells
SKKanGAS inh: SKKanGAS growth inhibition; 300,000 compounds, 1.3% hits; inhibition, % at 7.5 µM; AID 1662; S. pyogenes SKKanGAS, kanamycin growth, BacTiter-Glo, 6 h;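 active means mean replicate score, as percent of positive control median, at least 50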;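 further: strain carries kanamycin resistance gene driven by streptokinase promoter and grows in 40 µg/ml kanamycin; loss of luminescence reflects streptokinase promoter inhibition or plain growth inhibition; 0% = median of DMSO wells and 100% = positive control at its reference dose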
Beta cell apopt: beta cell apoptosis inhibition; protection from apoptosis, % (no concentration beside the values); INS-1E cytokine-induced death, ATP luminescence, 48 h; percent of positive-control rescue, neutral wells zero; 300,000 compounds, 0.8% hits;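 active means Every replicate reaches about 75%, or at least half do and their mean reaches it too, limit read from the data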;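 further: 0% = cytokine-treated negative control wells and 100% = positive control rescue; higher means more ATP so stronger rescue from cytokine killing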
GRIN3A LBD mod: modulates the human NR3A ligand-binding domain; NR3A LBD differential scanning fluorimetry, Tm shift; 0% = protein alone, 100% = glycine-bound protein; Tm shift relative to glycine control, % at 25 µM; 340,000 compounds, 2.5% hits; AID 1259313;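 active means melting temperature shift of at least 10% of the positive control shift, at one fixed dose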
MPTP block: inhibitors of mitochondrial permeability transition pore. 360,000 compounds, 1.4% hits. inhibition, % at 10 µM. isolated mouse mitochondria, Ca2+ swelling absorbance, 30 min;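 active means inhibition of 50% or more, scaled per plate between neutral and stimulator controls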;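 further: 0% = DMSO wells given calcium and 100% = 1 mM EGTA wells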
Mdm2 MdmX PPI: inhibitors of human Mdm2/MdmX interaction; SaOS-2 split-luciferase Mdm2/MdmX complementation, luminescence; inhibition, % at 8 µM; 330,000 compounds, 3% hits; O15151+Q00987;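 active means inhibition of at least 50% at 8 µM in the primary screen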
* marks the source's active call; other numbers are inactive results; / = not tested or not shown; ! = not active in a repeat. A selection: hits, their analogues and other compounds. The true share with any hit is near 6.9%.

SMILES	CSC inhib	SKKanGAS inh	Beta cell apopt	GRIN3A LBD mod	MPTP block	Mdm2 MdmX PPI
Brc1ccc(OCc2ccccc2)c(CNCc2ccncc2)c1	3.7	1.0	1.5	11.2*	3.9	15.1
CC(=O)Nc1ccc(-c2csc(N/N=C\c3ccncc3)n2)cc1	-2.3	1.9	1.5	15.4*	2.5	14.7
N#C/C(=C\c1cccs1)c1nc2ccccc2[nH]1	8.2	-2.8	-6.0	22.1*	2.7	/
Cn1c(=O)[nH]c(=O)c2c1nc(SCCCO)n2CCCc1ccccc1	-8.3	3.3	-1.1	0.9	1.1	21.3
O=C(Nc1ccc(OC(F)(F)F)cc1)C1CCCN(S(=O)(=O)c2cnc[nH]2)C1 (configuration not stated)	-13.0	99.1*	2.6	1.5	-2.1	22.5
CCOC(=O)NC(=S)Nc1ccc(C(C)(C)C)cc1Br	20.3	9.2	0.9	18.3*	-2.4	-1.5
O=C(Nc1nnc(-c2cc(Cl)ccc2Cl)o1)c1ccco1	-3.5	73.7*	-9.2	-3.6	-1.1	22.2
CCOC(=O)c1c(-n2cnnn2)sc2c1CCCC2	-12.5	3.5	-1.3	-0.6	0.4	-5.3
O=c1cc(-c2ccc(O)c(-c3c(O)cc(O)c4c(=O)cc(-c5ccc(O)cc5)oc34)c2)oc2cc(O)cc(O)c12	15.6	61.9*	-2.4	18.1*	14.1	18.5
O=C(Cc1ccccc1)NC1CCCCC1	/	/	/	/	-0.7	/
O=C(NC(=S)Nc1cccc(Cl)c1N1CCCCC1)c1cccs1	99.3*	60.0*	12.2	10.0	4.0	34.2
Cc1cc(C)nc(NS(=O)(=O)c2ccc(NC(=O)c3cccs3)cc2)n1	-2.6	1.1	-2.2	6.9	-1.9	7.6
O=C(Nc1ccc(C(F)(F)F)cc1[N+](=O)[O-])O[C@H]1[C@H](Cc2ccccc2)NS(=O)(=O)[C@H]2C[C@@H]3C=C[C@]12O3	1.8	/	-6.8	-5.0	1.8	-8.5
CCc1cccc2c(C(=O)CN3C(=O)C(=O)N(C4CCCC4)C3=O)c[nH]c12	/	/	-2.6	23.1*	-0.6	-6.6
Cc1ccc(S(=O)(=O)N2CCN(CC(=O)N/N=C/c3ccc(C)o3)CC2)cc1	-8.3	-3.5	-4.9	31.6*	-2.9	11.6
CCN(CC)c1ccc(C(=O)NN)cc1	13.3	-1.1	-2.9	-0.9	2.5	-8.4
C/C(=N\Nc1ccc(C(=O)O)cc1)c1ccc2c(c1)Nc1ccccc1S2	19.8	80.7*	-24.8	6.3	3.4	20.2
CC(C)CN(C(=O)COC(=O)C12CC3CC(CC(Cl)(C3)C1)C2)c1c(N)n(Cc2ccccc2)c(=O)[nH]c1=O	-16.4	35.5	80.9*	-3.6	-1.6	28.8
Cc1onc(-c2ccccc2)c1C(=O)NC(=S)Nc1sc2c(c1C#N)CCCC2	10.9	21.1	6.8	10.6*	41.6	-8.8
COCc1c(C(C)C)nc(C(C)C)c(/C=C/[C@@H](O)C[C@@H](O)CC(=O)O)c1-c1ccc(F)cc1	105.8*	7.4	45.7	/	/	/
c1ccc(CNc2nc(-c3ccccc3)nc3ccccc23)cc1	38.0	-1.4	/	10.0*	2.6	23.8
Nc1cc(Cl)ccc1Oc1ccc2ccccc2c1	83.2*	-0.6	9.0	-13.2	2.9	-5.9
COc1ccc(N2CCN(C(=O)COC(=O)CCOc3ccc(C(C)(C)C)cc3)CC2)cc1	-6.1	11.5	1.7	0.8	-0.4	12.8
COc1ccc(NC(=O)Cn2cnc3sc(C)c(S(=O)(=O)N4CCOCC4)c3c2=O)cc1Cl	-10.1	0.5	0.3	-1.0	-2.3	-2.4
Cc1cccc(C)c1OCC(=O)NNC(=S)NC(=O)C1CC1	11.7	94.7*	32.5	-0.5	-1.1	26.3
SMILES	CSC inhib	SKKanGAS inh	Beta cell apopt	GRIN3A LBD mod	MPTP block	Mdm2 MdmX PPI
O=C(c1ccccc1)c1coc2c1C(=O)c1ccccc1C2=O	36.2	13.4	67.1	0.5	-2.9	45.2
Cc1ccc2cc(C3C(C#N)=C(N)Oc4c3ccc3cccnc43)c(=O)[nH]c2c1 (configuration not stated)	70.3	7.1	88.3*	-4.0	-3.0	21.8
COc1ccc(N(C(=O)c2ccncc2)S(=O)(=O)c2ccc3c4c(cccc24)C(=O)N3C)cc1	-7.0	/	-5.1	0.7	1.6	31.9
CCOc1ccc(CN2CCN(CCCc3ccccc3)CC2CCO)cc1 (configuration not stated)	0.4	4.0	/	-0.9	0.0	11.0
Cc1ccc(C)c(NC(=O)c2ccc3c(c2)CCN3S(C)(=O)=O)c1	/	/	/	/	0.2	/
Cc1cccc(C)c1-n1nnnc1C(c1ccnc2ccccc12)N(C)Cc1ccccc1 (configuration not stated)	/	/	/	/	-1.5	/
O=C(N/N=C1/SCC(=O)N1Cc1ccco1)c1ccccc1F	/	-1.6	-4.4	16.2*	0.8	4.4
CCOC(=O)/C=c1\s/c(=C\c2ccc3c(c2)OCCO3)c(=O)n1CC(=O)NCC1CCCO1 (configuration not stated)	0.2	2.1	-10.1	2.1	-1.7	16.7
Cc1cc2nccc(-c3ccc(Cl)cc3Cl)n2n1	-5.4	8.7	-3.9	-1.0	-0.4	6.1
Cc1ccc2c(c1)[C@@H]1CN(C)CC[C@@H]1N2S(=O)(=O)c1ccc([N+](=O)[O-])cc1	-3.7	-1.4	13.3	-6.3	1.0	4.5
COc1cccc(-n2c(SCc3cc(=O)oc4cc(O)c(O)cc34)nc3ccccc3c2=O)c1	99.8*	35.1	-5.8	10.0	29.3	/
Cc1cccc(N=C2NN=C(c3ccccc3F)CS2)c1C	-11.1	-3.6	-4.9	-3.1	-0.7	-62.3
Cc1nn(C(C)C(=O)NC2CCC(C)CC2)c(=O)c2nn(-c3ccccc3)c(C)c12 (configuration not stated)	-16.2	-3.8	-0.9	1.2	-0.5	14.6
CCCc1ccc(C(=O)NNc2ccc(F)cc2)cc1	94.4*	1.0	-9.7	1.5	2.8	26.3
COc1ccc(Nc2ccc(Cl)nn2)cc1	-3.9	-2.0	-5.0	-1.8	2.3	13.4
COCCN(C(=O)COC(=O)C12CC3CC(CC(Cl)(C3)C1)C2)c1c(N)n(Cc2ccccc2)c(=O)[nH]c1=O	-18.5	-1.9	-11.4	1.0	-0.8	-15.0
COc1ccc([N+](=O)[O-])cc1NC(=O)CC1SC(=Nc2cccc(C)c2C)N(/N=C/c2cccc(OC)c2OC)C1=O (configuration not stated)	/	-0.2	/	21.3*!	2.5	2.0
N#Cc1cccc(NC(=O)c2ccc(S(=O)(=O)N3CCOCC3)cc2)c1	-22.8	/	-1.0	16.4*	-1.6	1.3
N#CCCNC(=O)Cn1c(COc2ccc(Cl)cc2)nc2ccccc21	-4.3	1.1	-4.6	-5.0	0.1	-15.3
Cc1cc(N2C(=O)C(O)=C(C(=O)c3cc4ccccc4o3)C2c2ccc(Cl)cc2)no1 (configuration not stated)	-15.7	-6.6	-1.1	-2.8	2.7	30.1
C#CCNC(=O)C1=C[C@H](C(C)(C)C)C[C@H](OCCCCO)O1	-0.3	2.4	1.0	0.2	-1.3	2.5
CCOC(=O)C(NC(=O)CCC(=O)Nc1ccc(S(N)(=O)=O)cc1)C(O)c1ccccc1 (configuration not stated)	/	-1.8	/	12.7*	/	-0.1
Cc1ccc2[nH]c(O)c(N=NC(=O)CCc3ccccc3)c2c1Br	51.2	2.2	-17.4	17.1*	12.7	6.3

Screening results from PubChem.
